Drawing on PMC5515408, “Sequence-specific DNA binding by MYC/MAX to low-affinity non-E-box motifs”, this text covers binding signal for 61 sequences.

In all, about 5,000 sequences were measured (“log2 normalized fluorescence”: median about 0.089, highest 2% from about 0.81 on). This excerpt belongs to a sample that is enriched for the highest values.

Sequence of MYC (p64);MAX (p21), in MYC:MAX (P01106 16-454, chain 1 of 2): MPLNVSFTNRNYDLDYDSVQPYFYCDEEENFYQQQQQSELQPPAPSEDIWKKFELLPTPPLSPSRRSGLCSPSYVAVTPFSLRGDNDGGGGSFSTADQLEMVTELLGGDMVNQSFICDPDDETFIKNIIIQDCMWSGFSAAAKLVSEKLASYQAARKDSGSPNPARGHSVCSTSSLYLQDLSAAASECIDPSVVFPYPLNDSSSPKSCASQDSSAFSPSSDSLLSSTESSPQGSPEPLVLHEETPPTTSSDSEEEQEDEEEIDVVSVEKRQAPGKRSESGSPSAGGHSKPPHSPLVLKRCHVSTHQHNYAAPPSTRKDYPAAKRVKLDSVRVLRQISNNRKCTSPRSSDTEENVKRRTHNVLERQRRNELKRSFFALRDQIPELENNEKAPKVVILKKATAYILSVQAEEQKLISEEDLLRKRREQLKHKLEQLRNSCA
Sequence of MYC (p64);MAX (p21), in MYC:MAX (P61244 other isoform, or with tags, fused parts or gaps |, chain 2 of 2): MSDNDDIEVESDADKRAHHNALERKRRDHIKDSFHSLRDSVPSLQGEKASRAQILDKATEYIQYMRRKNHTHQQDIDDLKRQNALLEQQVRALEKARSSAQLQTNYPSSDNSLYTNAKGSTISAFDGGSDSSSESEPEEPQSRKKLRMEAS

The target of the assay is MYC (p64);MAX (p21), in MYC:MAX (human;human, UniProt P01106-1;P61244-2 1-439;1-151, |). As to the kind of experiment: protein-binding microarray (anti-MAX antibody); PBM: 15 mM Tris-HCl pH 7.5, 100 mM KCl, 0.075% NP40, 7.5 mM beta-mercaptoethanol, 375 ng/ul BSA, 8 ng/ul poly(dA-dT):(dA-dT), 550 ng complex, 60 min, room tempe; high values mean tight binding. The settings on record: protein: recombinant;recombinant; tags: 6xHis;6xHis; copies: 1;1; label: 3' end of printed strand (linker) attached to glass slide; dsDNA, one strand shown. The gist of the method:
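Binding is reported as log2 normalized fluorescence. Recombinant His-tagged human MYC:MAX or MAX:MAX dimers expressed in E. coli (550 ng) were incubated with a custom Agilent glass array for 60 min at room temperature in Tris-KCl buffer, pH 7.5, containing NP40, BSA and poly(dA-dT) competitor. The array carried ~5000 unique 12-nt sequences, each spotted in triplicate and made double-stranded by primer extension, and bound protein was detected with anti-MAX and secondary antibodies and scanned at 543 nm.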
For the sequence “CCGGCTCCCACGTGGTATTAATAGCTAAGATTACTATATCGACG”, the binding signal is 0.763 log2 normalized fluorescence.

As for “CCGGCTGACACGTGTACTTAATAGCTAAGATTACTATATCGACG”, the binding signal is 0.823 log2 normalized fluorescence.

With “CCGGCTGACACGTAGTGTTAATAGCTAAGATTACTATATCGACG”, the binding signal was 0.396 log2 normalized fluorescence.

On to “CCGGCAGAGAACGATGTTTAATAGCTAAGATTACTATATCGACG”, for which the binding signal was 0.248 log2 normalized fluorescence.

As to “CCGGCGCAAACGTGGTATTAATAGCTAAGATTACTATATCGACG”, the binding signal is 0.579 log2 normalized fluorescence.

On to “CCGGCCCTCACGTGGTATTAATAGCTAAGATTACTATATCGACG”, for which the binding signal is 0.828 log2 normalized fluorescence.

As for “CCGGCTATAACGTGGTATTAATAGCTAAGATTACTATATCGACG”, the binding signal was 0.627 log2 normalized fluorescence.

Consider “CCGGCTGACACGTGCCATTAATAGCTAAGATTACTATATCGACG”, for which the binding signal is 1 log2 normalized fluorescence.

In the case of “CCGGCTCACGATGGGGCTTAATAGCTAAGATTACTATATCGACG”, the binding signal is 0.398 log2 normalized fluorescence.

Turning to “CCGGCTGAGAACACGTATTAATAGCTAAGATTACTATATCGACG”, the binding signal was 0.318 log2 normalized fluorescence.

Turning to “CCGGCTGCCACGAGGAATTAATAGCTAAGATTACTATATCGACG”, the binding signal was 0.707 log2 normalized fluorescence.

As for “CCGGCTGAGACCTGCTATTAATAGCTAAGATTACTATATCGACG”, the binding signal is -0.0388 log2 normalized fluorescence.

As for “CCGGCTGAGCCATCGTATTAATAGCTAAGATTACTATATCGACG”, the binding signal is 0.0938 log2 normalized fluorescence.

For “CCGGCCATCACGTGGTATTAATAGCTAAGATTACTATATCGACG”, the binding signal was 0.764 log2 normalized fluorescence.

In the case of “CCGGCAGACATGTGGTGTTAATAGCTAAGATTACTATATCGACG”, the binding signal was 0.734 log2 normalized fluorescence.

For “CCGGCTGACGTTTTGTATTAATAGCTAAGATTACTATATCGACG”, the binding signal is -0.0354 log2 normalized fluorescence.

For the sequence “CCGGCTGATACACGGTATTAATAGCTAAGATTACTATATCGACG”, the binding signal is 0.262 log2 normalized fluorescence.

As for “CCGGCTATTACGTGGTATTAATAGCTAAGATTACTATATCGACG”, the binding signal was 0.323 log2 normalized fluorescence.

Regarding “CCGGCTGTCACGTGCTATTAATAGCTAAGATTACTATATCGACG”, the binding signal is 0.591 log2 normalized fluorescence.

For “CCGGCTGAAGGGTGGTATTAATAGCTAAGATTACTATATCGACG”, the binding signal is 0.18 log2 normalized fluorescence.

Turning to “CCGGCTGAGCATATGTATTAATAGCTAAGATTACTATATCGACG”, the binding signal is 0.395 log2 normalized fluorescence.

Consider “CCGGCTGACAGTTGGTATTAATAGCTAAGATTACTATATCGACG”, for which the binding signal was 0.112 log2 normalized fluorescence.

For “CCGGCCGGCACGTGGTATTAATAGCTAAGATTACTATATCGACG”, the binding signal is 0.723 log2 normalized fluorescence.

As to “CCGGCTTGCACTTGGTATTAATAGCTAAGATTACTATATCGACG”, the binding signal is 0.318 log2 normalized fluorescence.

As to “CCGGCTGACGCGTCGTATTAATAGCTAAGATTACTATATCGACG”, the binding signal is 0.46 log2 normalized fluorescence.

As for “CCGGCCGACACATGGTTTTAATAGCTAAGATTACTATATCGACG”, the binding signal was 0.635 log2 normalized fluorescence.

As to “CCGGCTGAAAGGGGGTATTAATAGCTAAGATTACTATATCGACG”, the binding signal is 0.83 log2 normalized fluorescence.

Turning to “CCGGCTGAATCAGAGTATTAATAGCTAAGATTACTATATCGACG”, the binding signal is 0.0753 log2 normalized fluorescence.

Turning to “CCGGCTGACACGTGGGTTTAATAGCTAAGATTACTATATCGACG”, the binding signal was 0.725 log2 normalized fluorescence.

“CCGGCTGACACGTGCCGTTAATAGCTAAGATTACTATATCGACG”: the binding signal was 0.783 log2 normalized fluorescence.

In the case of “CCGGCTCACACGTGGTATTAATAGCTAAGATTACTATATCGACG”, the binding signal was 0.998 log2 normalized fluorescence.

Consider “CCGGCTGGCACGTGCTATTAATAGCTAAGATTACTATATCGACG”, for which the binding signal is 0.722 log2 normalized fluorescence.

For “CCGGCTGATGGTCCGTATTAATAGCTAAGATTACTATATCGACG”, the binding signal was 0.278 log2 normalized fluorescence.

In the case of “CCGGCTGCCACGTGGTATTAATAGCTAAGATTACTATATCGACG”, the binding signal was 0.82 log2 normalized fluorescence.

On to “CCGGCCGACACGGCGTATTAATAGCTAAGATTACTATATCGACG”, for which the binding signal is 0.161 log2 normalized fluorescence.

For “CCGGCCGACGCGTGGTATTAATAGCTAAGATTACTATATCGACG”, the binding signal is 0.626 log2 normalized fluorescence.

On to “CCGGCTGAAGGCGTGTATTAATAGCTAAGATTACTATATCGACG”, for which the binding signal was 0.409 log2 normalized fluorescence.

As for “CCGGCTGAGTCGGGGTATTAATAGCTAAGATTACTATATCGACG”, the binding signal was 0.126 log2 normalized fluorescence.

In the case of “CCGGCCACCACGTGGTATTAATAGCTAAGATTACTATATCGACG”, the binding signal was 0.975 log2 normalized fluorescence.

As to “CCGGCTGACACGCATTATTAATAGCTAAGATTACTATATCGACG”, the binding signal was 0.524 log2 normalized fluorescence.

With “CCGGCTGAAATCGCGTATTAATAGCTAAGATTACTATATCGACG”, the binding signal is 0.18 log2 normalized fluorescence.

Turning to “CCGGCAAGCACGTGGTATTAATAGCTAAGATTACTATATCGACG”, the binding signal is 0.835 log2 normalized fluorescence.

With “CCGGCAGTCACGTGGTATTAATAGCTAAGATTACTATATCGACG”, the binding signal is 0.893 log2 normalized fluorescence.

Consider “CCGGCAATCACGTGGTATTAATAGCTAAGATTACTATATCGACG”, for which the binding signal was 0.75 log2 normalized fluorescence.

Regarding “CCGGCTGACGGATGGTATTAATAGCTAAGATTACTATATCGACG”, the binding signal was 0.302 log2 normalized fluorescence.

For “CCGGCTAACACATGGTATTAATAGCTAAGATTACTATATCGACG”, the binding signal was 0.6 log2 normalized fluorescence.

As to “CCGGCTGACGTCACGTATTAATAGCTAAGATTACTATATCGACG”, the binding signal is 0.246 log2 normalized fluorescence.

For the sequence “CCGGCTGAGTCCGCGTATTAATAGCTAAGATTACTATATCGACG”, the binding signal was 0.0725 log2 normalized fluorescence.

Consider “CCGGCTGAGGCCCCGTATTAATAGCTAAGATTACTATATCGACG”, for which the binding signal was 0.00137 log2 normalized fluorescence.

As for “CCGGCTGACACGTGTCGTTAATAGCTAAGATTACTATATCGACG”, the binding signal is 0.947 log2 normalized fluorescence.

For the sequence “CCGGCTTACACGTGATATTAATAGCTAAGATTACTATATCGACG”, the binding signal is 0.75 log2 normalized fluorescence.

With “CCGGCAAACACGATGTTTTAATAGCTAAGATTACTATATCGACG”, the binding signal is 0.827 log2 normalized fluorescence.

On to “CCGGCTGCCACGTGTTATTAATAGCTAAGATTACTATATCGACG”, for which the binding signal is 0.969 log2 normalized fluorescence.

In the case of “CCGGCTGAGCAGCGGTATTAATAGCTAAGATTACTATATCGACG”, the binding signal was 0.0954 log2 normalized fluorescence.

On to “CCGGCTGAGGCTATGTATTAATAGCTAAGATTACTATATCGACG”, for which the binding signal is -0.0462 log2 normalized fluorescence.

On to “CCGGCCGACACGTGGAATTAATAGCTAAGATTACTATATCGACG”, for which the binding signal was 0.832 log2 normalized fluorescence.

As for “CCGGCTCACACGTGGGCTTAATAGCTAAGATTACTATATCGACG”, the binding signal is 0.832 log2 normalized fluorescence.

With “CCGGCTGACTGTGAGTATTAATAGCTAAGATTACTATATCGACG”, the binding signal was 0.00564 log2 normalized fluorescence.

Take “CCGGCTGACTCGTGGCATTAATAGCTAAGATTACTATATCGACG”: the binding signal was 0.584 log2 normalized fluorescence.

Take “CCGGCTGACCAGTTGTATTAATAGCTAAGATTACTATATCGACG”: the binding signal was 0.159 log2 normalized fluorescence.

With “CCGGCCGACATGTGGTATTAATAGCTAAGATTACTATATCGACG”, the binding signal is 0.663 log2 normalized fluorescence.
